ALR H2O2 inh = human ALR oxidase inhibition via reduced H2O2; hit rate 3.8% among 290,000; P55789; purified ALR, DTT oxidation, H2O2 HRP-luminol luminescence; inhibition, % (concentration not given with the values);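 active = mean replicate inhibition above about 79%, with every replicate also reaching it, limit read from the data; inconclusive = only one of the two criteria met; inactive = mean below limit and not every replicate reaching it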
Target sequence (P55789 whole entry, looked up): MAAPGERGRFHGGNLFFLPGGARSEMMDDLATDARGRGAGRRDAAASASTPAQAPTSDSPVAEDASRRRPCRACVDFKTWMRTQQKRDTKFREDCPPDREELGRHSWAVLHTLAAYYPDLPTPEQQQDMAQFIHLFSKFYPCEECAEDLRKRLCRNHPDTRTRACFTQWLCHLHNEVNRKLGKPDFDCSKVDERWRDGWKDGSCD
Mot1-301 SUMO = SUMOylation pathway inhibition by Mot1-301 growth rescue. S. cerevisiae Mot1-301 growth rescue, ATP luminescence, 38.5C; percent above DMSO median, 100 means doubled. growth rescue, % at 18.8 µM. hit rate 1% among 320,000;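 active = every valid replicate shows activation above 250% relative to neutral control wells; inactive = the rest, any valid replicate at or below 250%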;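 note: OY570 slx delta 5 strain wells were the positive control but not used for scaling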
HIF act = HIF pathway transcriptional activation. activation, % at 7.5 µM (by protocol). hit rate 0.32% among 300,000. AID 1910. U2OS HRE-luciferase reporter, luminescence; normalized: DMSO 0%, desferrioxamine 100%;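 active = mean activation of at least 10% of the iron chelator positive control signal, with at least half of replicates also reaching 10%; inconclusive = mean and replicate majority disagree about reaching 10%; inactive = mean and most replicates under 10%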
M18AAP inhibitor = PfM18AAP enzyme inhibition; recombinant PfM18AAP, H-Glu-NHMec fluorogenic cleavage; inhibition, % at 7.35 µM; hit rate 1.2% among 290,000; AID 1822;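 active = inhibition above the campaign mean inhibition over all tested compounds plus 3 SD, cut at about 28% in these data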;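 note: 0% = plate median of test compound wells and 100% = 2 mM ZnCl2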
Active calls of the source: *; ? = inconclusive; nt = not tested or not shown. Rows were chosen to be rich in hits. Some 5.3% of all compounds tested hit in one or more screens of this group.

SMILES	ALR H2O2 inh	Mot1-301 SUMO	HIF act	M18AAP inhibitor
COc1ccc(C(CC(=O)c2ccccc2)CC(=O)c2ccccc2)cc1OC	-4	-9	0	-11
Cc1ccc([C@@H]2[C@@H]3C(=O)N(C)C(=O)[C@@H]3[C@@H]3C(=O)Nc4ccccc4C(=O)N23)cc1	-13	-19	-5	2
COc1ccc(C(=O)N/N=C/c2cc(Br)ccc2O)cc1OC	0	133	40*	1
O=C(CCn1c(=O)oc2cc(Cl)ccc21)Nc1ccc(O)cc1	98*	375	-1	1
O=C(NNC(=O)c1ccccc1O)c1ccc(Cl)c(S(=O)(=O)N2CCCCC2)c1	97*	108	-2	nt
Cc1cc(C)nc(SCc2csc(N)n2)n1	nt	-20	nt	10
Cc1nnc(NC(=O)c2ccccc2Br)s1	5	302*	1	-5
COc1cc(/C=N/NC(=S)NC2CC3CCC2C3)ccc1O (configuration not stated)	99*	-13	5	11
COc1ccc(OCC(O)CN2CCN(c3ccccc3)CC2)cc1 (configuration not stated)	33	14	-1	5
OCCN=Cc1c(O)[nH]c2ccccc12	99*	17	0	10
COc1cccc(CN(C)C(=O)CSCC(=O)Nc2cccc(C)c2)c1OC	92*	10	nt	nt
O=C(CCl)NCc1c(Cl)cccc1-n1cccc1	96*	40	-1	2
NS(=O)(=O)c1ccc(N/N=C/c2ccc(O)c(O)c2O)c([N+](=O)[O-])c1	nt	nt	nt	50*
COc1cc(Cn2cnnn2)ccc1O	81*	nt	0	9
CC(O)C1CCC2C3CC[C@H]4CC(O)CCC4(C)C3CC3(OCCO3)C12C (some centres not stated)	-23	11	0	6
CSc1sccc1/C=C(/C#N)C(=O)c1ccco1	7	-18	1	31*
Cc1nc(SCc2ccc(Cl)c(Cl)c2)ncc1C(=O)O	97*	-13	0	-6
CCN(CC)CCSc1nc2ccccc2n1Cc1ccccc1	-2	19	-1	-8
CC(C)OP(=O)(OC(C)C)C(Nc1ccccc1)c1cccc2c1OCO2 (configuration not stated)	-5	279*	0	4
COc1cc(OC)cc(C(=O)NCCN2CCOCC2)c1	-1	75	-2	-3
CC(C)=N/N=c1\scc(C)n1Cc1ccco1	49	-9	0	12
CC(C)C[C@@H](CO)N1CCN(Cc2ccc(Br)cc2)CCC1=O	nt	6	-1	2
CCC(C)(C)n1nnnc1C(c1ccc(F)cc1)N1CCN(C(=O)c2ccco2)CC1 (configuration not stated)	nt	-6	0	1
CCc1c(O)nc(SCC(=O)Nc2ccccc2OC)[nH]c1=O	99*	-14	0	2
COc1cc(/C=C2/C(=O)N(c3cccc(Br)c3)N=C2C)cc(OC)c1O	92*	201	0	20
SMILES	ALR H2O2 inh	Mot1-301 SUMO	HIF act	M18AAP inhibitor
Cc1ccccc1-c1cc(C(=O)NCc2cccc(C(F)(F)F)c2)n(CC2CC(c3cccnc3)=NO2)n1 (configuration not stated)	3	10	nt	nt
O=C(Nc1ccccc1F)Nc1ccccc1F	9	660	5	0
COc1ccc(C2OC(=O)CC2C(=O)NCc2ccccc2Cl)cc1OC (configuration not stated)	0	-12	-1	-8
CS(=O)(=O)c1ccc2nc(NC(=O)CN3CCC(Cc4ccccc4)CC3)sc2c1	6	294*	0	13
Cc1cccc(N2CCN(C(=O)c3cn4ccccc4n3)CC2C)c1 (configuration not stated)	83*	2	0	1
COc1cc(/C=N/Nc2ccc(C(F)(F)F)cn2)cc(OC)c1O	nt	nt	1	17
COc1ccc(CC(=O)O/N=C(\N)Cc2cccc3ccccc23)cc1OC	-10	-13	0	-2
O=C(CN1CCN(c2ccccc2O)CC1)Nc1ccc2c(c1)OCCCO2	100*	3	nt	nt
O=C1C2CC=CCC2C(=O)N1Cc1ccccc1Cl (configuration not stated)	27	9	0	-3
Cc1ccc(C(=O)N/C(=C/c2ccco2)C(=O)N2CCCCCC2)cc1	7	152	0	11
Cc1oc(-c2cccc(Cl)c2)nc1CS(=O)(=O)CC(=O)NCCN1CCOCC1	95*	-14	0	-5
Cc1c(NC(=O)C(C)Oc2ccc(Br)cc2)c(=O)n(-c2ccccc2)n1C (configuration not stated)	2	-1	nt	nt
CC1(C)OC(=O)N(c2ccccc2)C12C=Cc1c(ccc3ccccc13)O2 (configuration not stated)	-2	274*	-5	2

Source: PubChem BioAssay (several laboratories)
